Publication PMC4336329 (PLoS ONE, 2015)
In all, about 310,000 compounds went through this assay and about 2,200 (0.71%) showed an effect of 50% or more. Effects have a minus sign here. Many of the other results were omitted from the sample, so strong results are more common in it than they were.

target: human ether-à-go-go-related gene (hERG) potassium channel (human, UniProt Q12809); assay: primary screen, population patch clamp on CHO cells stably expressing hERG; higher = less effect of the substance
Procedure: Briefly, Chinese hamster ovary (CHO) cells stably expressing the hERG channel were dislodged from tissue culture flasks and dispensed into PPC plates. […] During the recording, background leak currents were estimated by a 100 ms step to -80 mV from an initial holding potential of -70 mV and subtracted from the subsequent current measurement. The campaign was conducted in two phases using slight differences in recording protocol. In the first phase, the initial voltage pulse used a 100 ms step to -30 mV from a holding potential of -70 mV, a 2 s conditioning step to +25 mV, and a 2 s test step to -30 mV. During the second phase of the screen, the potential during the conditioning step was raised to +45 mV. In both phases of the campaign, a secondary voltage pulse was applied using the same parameters as the second phase initial pulse. The initial and secondary pulses were applied in the absence of compound, and upon application of 1 μM and 10 μM test concentrations. Small molecule effects on hERG current density were quantified by […].

Chain of human ether-à-go-go-related gene (hERG) potassium channel (Q12809 whole entry, looked up): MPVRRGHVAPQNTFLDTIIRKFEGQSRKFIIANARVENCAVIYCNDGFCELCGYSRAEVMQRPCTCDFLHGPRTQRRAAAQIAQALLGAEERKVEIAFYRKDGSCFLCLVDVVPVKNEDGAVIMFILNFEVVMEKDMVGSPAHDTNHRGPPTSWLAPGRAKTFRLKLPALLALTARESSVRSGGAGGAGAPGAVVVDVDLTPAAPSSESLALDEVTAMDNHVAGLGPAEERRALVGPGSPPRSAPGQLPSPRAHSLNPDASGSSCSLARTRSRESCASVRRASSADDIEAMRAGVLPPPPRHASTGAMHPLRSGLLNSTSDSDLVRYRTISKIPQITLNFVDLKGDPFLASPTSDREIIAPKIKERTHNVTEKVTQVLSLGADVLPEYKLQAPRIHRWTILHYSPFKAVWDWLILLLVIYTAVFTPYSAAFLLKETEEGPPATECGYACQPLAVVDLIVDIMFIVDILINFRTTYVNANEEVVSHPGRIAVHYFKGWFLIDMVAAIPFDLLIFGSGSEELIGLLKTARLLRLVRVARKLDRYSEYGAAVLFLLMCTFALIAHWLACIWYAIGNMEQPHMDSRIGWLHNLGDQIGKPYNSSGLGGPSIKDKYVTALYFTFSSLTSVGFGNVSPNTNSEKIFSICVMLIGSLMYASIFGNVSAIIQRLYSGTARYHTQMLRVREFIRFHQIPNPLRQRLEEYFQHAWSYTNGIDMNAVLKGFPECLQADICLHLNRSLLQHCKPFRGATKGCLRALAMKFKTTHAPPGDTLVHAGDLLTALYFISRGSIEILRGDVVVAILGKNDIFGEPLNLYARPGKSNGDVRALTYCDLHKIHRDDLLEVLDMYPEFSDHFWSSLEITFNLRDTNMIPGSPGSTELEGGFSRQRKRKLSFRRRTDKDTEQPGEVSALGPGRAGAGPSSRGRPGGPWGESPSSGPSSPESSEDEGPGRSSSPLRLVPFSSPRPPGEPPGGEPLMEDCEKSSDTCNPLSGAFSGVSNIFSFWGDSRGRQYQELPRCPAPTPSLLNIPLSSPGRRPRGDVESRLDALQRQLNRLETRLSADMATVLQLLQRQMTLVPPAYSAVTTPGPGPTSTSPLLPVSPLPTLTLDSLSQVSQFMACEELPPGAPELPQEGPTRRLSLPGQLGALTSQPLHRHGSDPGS

SMILES | hERG current change (%, negative = inhibition) at 1uM
COc1cc(CN2CCC(n3nccc3NC(=O)c3ccccc3OC)CC2)ccc1F | -77.6%
Cc1cc(C(=O)N2CCCC(N3CCN(c4cccc(Cl)c4)CC3)C2)no1 (centres unmarked) | 10.5%
c1ccc(-c2noc(-c3cccs3)n2)nc1 | 7.74%
CCOC(=O)C1(CCOc2ccccc2)CCN(Cc2ccccc2O)CC1 | -8.86%
CCOc1ccccc1Nc1nc(N)nc(CSc2nncn2C)n1 | 9.75%
O=C1c2ccccc2C(=O)c2c1cccc2N1CCCC1 | 8.54%
C=CCOc1cccc(C2/C(=C(/O)c3ccc(F)cc3)C(=O)C(=O)N2CCN2CCOCC2)c1 (centres unmarked) | 12.9%
CCN(C(=O)CSc1nc2ccccc2c(=O)n1Cc1ccc(C)cc1)C1CCS(=O)(=O)C1 (centres unmarked) | -71.4%
CC(C)Oc1cccc(C(=O)C2CCCN(Cc3ccc(Oc4ncccn4)cc3)C2)c1 (centres unmarked) | -7.28%
Cc1oc(-c2ccccc2Cl)nc1CN1CCCN(C(=O)c2ccco2)CC1 | -21.4%
CCCN1C2CCCC1CC(NC(=O)c1cccc(Cl)c1)C2 (centres unmarked) | -2.98%
CCOC(=O)CNC(=O)Cn1cnc2c(nnn2-c2cccc(Cl)c2)c1=O | -0.825%
Cc1ccc(S(=O)(=O)N(CC(O)CN2CCOCC2)c2cccc([N+](=O)[O-])c2)cc1 (centres unmarked) | 2.27%
COc1cccc(C2=CC(c3cc(OC)ccc3OC)n3nnnc3N2)c1 (centres unmarked) | 15.2%
Cc1occc1C(=O)N/N=C/c1ccc(N(C)C)cc1 | 15.7%
Cc1nn(Cc2ccccc2)c(C)c1C(=O)N1CCN(CC(=O)Nc2ccccc2Cl)CC1 | -13.4%
CCOC(=O)C1(Cc2cccc(F)c2)CCN(Cc2cnn(CC)c2)CC1 | -4.74%
CCOc1ccc(S(=O)(=O)NCC2CCCO2)c2ccccc12 (centres unmarked) | 4.4%
Cc1cc2nnc(SCc3ccccc3)n2c(N)n1 | -5.86%

SMILES | hERG current change (%, negative = inhibition) at 1uM
Fc1cccc(CSc2ccc3nnc(-c4ccccn4)n3n2)c1 | -50.2%
Cc1ccc(NC(=O)N2CCN(C/C=C/c3ccccc3)CC2)cc1 | -10.7%
Nc1nnc(SCc2nc3scc(-c4ccccc4)c3c(=O)[nH]2)s1 | 15.6%
Cc1ccc(Cn2ccnc2C(=O)Nc2ccccc2)cc1 | 9.01%
CCCCC(=O)Nc1cc(N(C)C)nc2ccccc12 | -30.7%
CN1CCN(c2ccc(NC(=O)c3cc4ccccc4o3)cc2)CC1 | -14.8%
Cc1ccc(S(=O)(=O)N2CCN(c3ccnc4cc(Cl)ccc34)CC2)cc1C | 21.6%
CCOC(=O)c1cnc2c(C)cccc2c1NCc1ccco1 | -45.3%
O=C(CSc1nnc(-c2ccccc2)n1-c1ccccc1)NCc1ccco1 | 7.59%
CC(CCc1ccccc1)N(C)CC(O)c1cccc([N+](=O)[O-])c1.Cl (centres unmarked) | -56.8%
O=C(/C=C/c1ccccc1)N1CCN(C(=O)c2ccco2)CC1 | -13.1%
CCOC(=O)c1c(NC(=S)Nc2ccccc2)sc2c1CCN(CC)C2 | -80.2%
O=C1C2CCCCN2C(=O)N1CCN1CCN(c2ccc([N+](=O)[O-])cc2)CC1 (centres unmarked) | -69.7%
OCCC1CN(CCCc2ccccc2)CCN1Cc1ccccc1 (centres unmarked) | -35.6%
CCOc1ccc2nc(C)cc(Nc3ccc(N4CCOCC4)cc3)c2c1.Cl | -60.6%
O=C1CN(c2ccccc2)C(=S)N1C(=O)c1ccccc1 | 13.5%
O=P(O)(CCc1ccccc1)C(O)c1ccccc1 (centres unmarked) | 5.09%
Cc1cc(Cl)ccc1OCC(O)CNCCc1ccc(S(N)(=O)=O)cc1 (centres unmarked) | -58.2%
COc1ccc(S(=O)(=O)N2CCCC2CNC(=O)C(=O)NC2CCCCCC2)cc1 (centres unmarked) | -3.96%

SMILES | hERG current change (%, negative = inhibition) at 1uM
COC(=O)C(C)NC(=S)N1CC2C[C@@H](C1)Cn1c2cccc1=O (some centres unmarked) | 15.6%
Cc1c(O)ccc(C(=O)CN2CCN(c3ccccc3)CC2)c1O | 13.2%
CCn1nc(C)c(/C=N/NC(=O)CSc2ccccn2)c1C | 10.3%
c1ccc(-c2nn3nnnc3c3ccccc23)cc1 | -82.9%
O=C(CCCc1ccccc1)c1ccccc1 | 19.4%
O=C(O)/C=C\C(=O)O.c1ccc(Sc2ccccc2CN2CCCC2)cc1 | -11.3%
COc1ccc(S(=O)(=O)N2CCCC(N(C)CCc3ccccc3)C2)cc1OC (centres unmarked) | -26.5%
COc1ccc(CN2C3CCCC2CC(NC(=O)c2cccc(F)c2)C3)cc1 (centres unmarked) | -85.9%
CCC(C)NCCCCOc1ccc(Br)cc1.O=C(O)C(=O)O (centres unmarked) | -0.232%
Cc1cc(C)cc(-n2ncc3c2CCCC3NC(=O)c2csnn2)c1 (centres unmarked) | -84%
NC(=O)CC(NC(=O)Cc1cccc2ccccc12)c1ccc(NCCCN2CCCC2=O)c([N+](=O)[O-])c1 (centres unmarked) | 8.49%
COc1ccc(C=O)cc1Cn1ccnc1C.Cl | 15.4%
COc1ccc(CCN(C)CC(O)c2ccccc2)cc1OC.O=C(O)C(=O)O (centres unmarked) | 1.76%
Cc1nc(NCCN2CCOCC2)c2oc3ccccc3c2n1.Cl | -8.71%
O=C(CN1CCN(Cc2ccc(F)cc2)CC1)Nc1nc2ccccc2s1 | -54%
CN(C)c1cc(NC(=O)CNC(C)(C)C)c2ccccc2n1.O=C(O)C(=O)O | 2.05%
CCOC(=O)C1CCN(c2c(NCCCN3CCN(Cc4ccccc4)CC3)c(=O)c2=O)CC1 | 14.3%
CSc1nnc2c3ccccc3n(Cc3ccccc3)c2n1 | 19.2%
